Calls of active or inactive are those of the source. How the calls were made is not given here.

The experiment in a line: H2O2 production by redox-active compounds – biochemical, 1 mM DTT, artefact control for Plk1 PBD inhibitor project, dose response (AID 936). The following applies: Redox cycling H2O2 generation, cell-free.
For the compound `O=C1C(C2=C(O)c3ccccc3C2=O)=Nc2ccccc21`, the EC50 is > 50 µM (inactive).
The result for `CCC(Sc1nc2n[nH]c(C)c2c(=N)n1-c1cccc(Cl)c1)C(=O)NCCOC` (stereo not drawn) reads > 50 µM (inactive); that for `O=C(O)COc1ccc(Br)cc1/C=N/O`, > 50 µM (inactive).

Values taken from PubChem BioAssay AID936 (University of Pittsburgh Molecular Library Screening Center, 2007).
